Screening data from PubChem.
HTR5A ag = activates human HTR5A in OPRM1-OPRD1 agonist counter-screen | 0.61% of 340,000 active | activation, % at 9.3 µM | AID 504692 | HTR5A agonist assay, luminescence, cell-based | P47898; in the data active = activation mostly above about 9.5%, no sharp cut-off; inactive = mostly below about 7.6%;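 also: 0% = cells with vehicle only and 100% = reference agonist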
MOR-DOR inv ag-1 = mu-delta opioid heterodimer inverse agonism | AID 504357 | inhibition, % at 9.3 µM | 0.21% of 340,000 active | P35372+P41143 | cell-based MOR-DOR heterodimer luminescence; in the data active = inhibition above about 22%, passing the limit was not always enough;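 also: 0% = cells with DMSO and 100% = wells without cells with DMSO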
Target sequence (P35372 whole entry, looked up): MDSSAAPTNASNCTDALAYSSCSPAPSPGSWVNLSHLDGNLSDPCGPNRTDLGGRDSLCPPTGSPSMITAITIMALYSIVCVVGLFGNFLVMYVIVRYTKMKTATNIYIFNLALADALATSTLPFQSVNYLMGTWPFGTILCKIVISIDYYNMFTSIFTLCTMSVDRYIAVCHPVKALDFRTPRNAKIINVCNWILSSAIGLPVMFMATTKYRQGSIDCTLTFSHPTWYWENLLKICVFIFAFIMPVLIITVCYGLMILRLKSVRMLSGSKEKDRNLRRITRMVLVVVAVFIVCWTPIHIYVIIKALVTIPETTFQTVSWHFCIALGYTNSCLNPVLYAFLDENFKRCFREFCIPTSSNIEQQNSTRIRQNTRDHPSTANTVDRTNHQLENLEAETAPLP
Target sequence (P41143 whole entry, looked up): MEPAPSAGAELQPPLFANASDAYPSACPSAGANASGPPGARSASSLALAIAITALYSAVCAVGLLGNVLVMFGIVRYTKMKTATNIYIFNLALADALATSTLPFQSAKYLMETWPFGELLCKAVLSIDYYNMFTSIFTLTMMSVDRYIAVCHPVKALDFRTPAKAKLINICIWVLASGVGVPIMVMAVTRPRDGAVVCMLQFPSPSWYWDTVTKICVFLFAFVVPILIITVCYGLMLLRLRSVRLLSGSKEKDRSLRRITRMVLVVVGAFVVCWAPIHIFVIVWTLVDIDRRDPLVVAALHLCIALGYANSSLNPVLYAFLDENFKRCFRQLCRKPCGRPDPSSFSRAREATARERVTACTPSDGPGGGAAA
OPRM1-OPRD1 ag = agonists of human mu-delta opioid receptor heterodimerization; P35372+P41143; cells, OPRM1-OPRD1 heterodimerization, luminescence; activation, % at 9.3 µM; 0.3% of 340,000 active; in the data active = activation above about 18%;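 also: 0% = vehicle-treated cells and 100% = reference agonist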
HTR5A inv ag = inverse agonist of human HTR5A in OPRM1-OPRD1 counter-screen. P47898. HTR5A cell line, luminescence, inverse agonism. inhibition, % at 9.3 µM. 0.083% of 340,000 active. AID 504634; in the data active = inhibition mostly above about 23%, no sharp cut-off; inactive = mostly below about 18%;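 also: 0% = cells with DMSO and 100% = no-cell wells with DMSO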
MOR-DOR inv conf = OPRM1-OPRD1 heterodimer inverse agonism, confirmation | shares compounds with MOR-DOR inv ag-1 | AID 504900 | cells expressing OPRM1/OPRD1 heterodimer, luminescence | inhibition, % at 9.3 µM | 20% of 580 active; in the data active = inhibition above about 32%;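 also: 0% = cells with DMSO and 100% = wells lacking cells with DMSO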
HTR5A inv ctr2 = HTR5A inverse agonism, opioid heterodimer counter-screen; HTR5A-expressing cells, luminescence; AID 504914; 580 tested, under 10 active; shares compounds with MOR-DOR inv ag-1; inhibition, % at 9.3 µM;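 also: 0% = cells with DMSO and 100% = no-cell wells with DMSO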
MOR-DOR inv ag-2 = inverse agonist of OPRM1-OPRD1 heterodimerization in HTR5A counter-screen; shares compounds with HTR5A inv ag; U2OS counter-screen cells, complementation luminescence; inhibition, % at 9.3 µM; 190 tested, under 10 active;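 also: 0% = cells with DMSO and 100% = wells without cells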
HTR5A inv confrm = confirmation of human HTR5A inverse agonists. shares compounds with HTR5A inv ag. HTR5A-expressing cells, inverse agonism, luminescence. 190 tested, under 10 active. inhibition, % at 9.3 µM;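 also: 0% = cells with DMSO and 100% = no cells with DMSO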
* = called active by the depositor; i = inactive; . = no result shown. Shown are actives, neighbours in structure and some others; about 1.1% of the full set was active somewhere. Unless noted, no rule for the calls is given here.

SMILES	HTR5A ag	MOR-DOR inv ag-1	OPRM1-OPRD1 ag	HTR5A inv ag	MOR-DOR inv conf	HTR5A inv ctr2	others
CCC(c1nnc(SCC(=O)Nc2ccc(C(=O)N(C)C)cc2)n1Cc1ccccc1)N(C)C (stereo not given)	5.6	4.7	-0.9	-5.9	.	.
NS(=O)(=O)c1ccc(CNC(=O)c2ccc(C(=O)c3ccccc3)cc2)cc1	-2.4	20.1	-3.9	9.6	.	.
COc1ccc(C(=O)N2CCN(CC(=O)N3CCOCC3)CC2)cc1	1.6	8.8	-1.6	-0.8	.	.
CC(=O)N1CCc2cc(Br)cc(S(=O)(=O)N3CCN(c4ccccn4)CC3)c21	0.5	8.2	-1.4	46.4*	.	.	MOR-DOR inv ag-2=-40.1;HTR5A inv confrm=7.8
O=c1c(Cc2ccc(F)cc2)c(O)ccn1Cc1ccc(F)cc1	0.3	9.4	-1.9	22.8	.	.
O=C(C[n+]1ccccc1)NNc1ccccc1	-0.4	32.6*	-5.8	-20.7	23.6	-16.1
Cc1ccc(C(=O)COC(=O)c2cnccn2)cc1[N+](=O)[O-]	-6.7	53.9*	-10.6	18.8*	33.3*	17.1
CC(C)c1ccccc1NC(=O)c1ccc2ncsc2c1	1.4	-10.9	1.4	-4.3	.	.
CCOC(=O)c1c(-c2ccc(C)cc2)csc1NC(=S)NC(=O)c1ccccc1	0.5	3.0	-0.5	21.4	.	.
COc1ccc(C2/C=C\CN(C(=O)Nc3ccccc3)CC(=O)N2Cc2ccc(F)cc2)cc1 (stereo not given)	-1.1	6.6	-1.2	8.1	.	.
Nc1ccc2c(c1)CC(=O)c1ccccc1S2	1.0	45.4*	-8.4	-7.6	i	5.9
CC(C)(Oc1ccc(F)cc1)C(=O)OCC(=O)c1ccc(S(C)(=O)=O)cc1	-8.7	58.4*	-15.1	20.5	-34.7	-0.3
O=C(Cn1nnc2ccccc21)OCC(=O)c1ccc(Cl)c(Cl)c1	-3.3	71.2*	-13.2	11.9	-105.9	-22.7
CC(=O)CCC(=O)OCC(=O)c1ccc(C(F)(F)F)cc1	4.7	44.8*	-9.0	4.0	-0.9	13.2
Cc1cc(C)nc(NNS(=O)(=O)c2c(F)cc(F)cc2Br)n1	2.6	31.4*	-8.1	-6.6	-93.3	-37.3
CSCCC(NC(=O)c1ccc([N+](=O)[O-])cc1Cl)C(=O)OC1CCCCC1=O (stereo not given)	-1.0	-3.5	0.5	-1.5	.	.
O=C(Nc1c(C(=O)O)[nH]c2ccccc12)NC1CCCCC1	0.6	32.0*	-7.2	4.4	-74.4	-7.1
CCN1CCCC1CNCc1cc(OC)c(OC)c(OC)c1 (stereo not given)	7.0	-1.2	0.2	-53.3	.	.
CC(=O)NC(c1ccc(Cl)cc1)c1c(O)ccc2ccc(O)cc12 (stereo not given)	-3.6	33.0*	-6.6	9.8	-18.5	1.9
COc1ccc(NC(=O)c2ccc(NC(=O)CN3CCC(C(N)=O)CC3)cc2)cc1	-0.6	15.6	-3.0	2.5	.	.
Cc1cccc2c1N(CCOc1ccc(C(C)(C)C)cc1)C(=O)C2=O	-1.9	35.6*	-5.9	5.2	-14.1	-110.5
CCOc1ccc(OCCN2C(=O)c3ccccc3C2=O)cc1	-2.8	2.0	-0.3	-9.9	.	.
O=Cc1[nH]c2ccccc2c1N(C(=O)CCl)c1ccc([N+](=O)[O-])cc1	2.3	18.2	-3.5	5.8	.	.
CC(=O)OCC1(C)CN(c2ccccc2)N(C(C)=O)C1=O (stereo not given)	-4.6	39.9*	-8.1	10.9	-52.0	-202.4
CCSc1nnc2c(n1)OC(C)(C)Nc1ccccc1-2	9.6	0.3	-0.1	-10.3	.	.
SMILES	HTR5A ag	MOR-DOR inv ag-1	OPRM1-OPRD1 ag	HTR5A inv ag	MOR-DOR inv conf	HTR5A inv ctr2	others
COc1ccc(C(=O)Nc2ccccc2[N+](=O)[O-])cc1S(=O)(=O)N1CCOCC1	-3.6	12.5	-3.8	10.0	.	.
O=C1C2=C(c3ccccc31)[N+](=O)C1CCCCC1N2[O-] (stereo not given)	1.6	55.9*	-13.4	16.9	2.8	1.5
CCOC(=O)c1ccc(-n2c(N)c(C(=O)NCc3ccco3)sc2=S)cc1	-1.5	29.6*	-5.4	11.3	-290.2	-59.5
O=C(NNc1ccc(Cl)cc1)c1sccc1Cl	-5.0	46.6*	-8.9	10.0	0.6	13.4
Cc1ccc(-c2nnc(-c3ccccc3Br)o2)cc1	-0.5	-19.3	4.0	1.8	.	.
CC(=O)OCC1(C)CN(c2ccccc2)N(C(=O)c2ccc(C(C)(C)C)cc2)C1=O (stereo not given)	-6.0	23.1*	-3.2	3.2	-5.8	-232.3
COC(=O)[C@]1(C)N[C@H](c2ccc(-c3ccc(Cl)c(Cl)c3)c(OC)c2)[C@@H]2C(=O)N(C)C(=O)[C@@H]21	2.9	6.7	-1.1	-8.6	.	.
Cc1ccnc(NC(=O)c2cnc(Cl)c(Cl)c2)c1	5.1	-4.2	0.6	-23.4	.	.
COC(=O)c1cccc(NC(=O)c2ccco2)c1	6.1	2.1	-0.4	-16.9	.	.
Cc1ccc(S(=O)(=O)/N=C2\C=C(NS(=O)(=O)c3ccccc3)C(=O)c3ccccc32)c(C)c1	-6.2	29.7*	-5.7	22.4	-6.8	-5.5
CCOC(=O)CCNC(=O)N1CCCC(Cc2ccccc2)(C(=O)OCC)C1 (stereo not given)	-8.5	3.5	-0.7	23.6*	.	.	MOR-DOR inv ag-2=0.3;HTR5A inv confrm=13.4
CCc1ccc(C(=O)NNc2ccc(Cl)cc2)cc1	-6.7	39.4*	-8.0	6.2	14.2	1.0
CNS(=O)(=O)c1cccc(C(=O)OCC(=O)c2ccc(S(=O)(=O)N3CCCCC3)cc2)c1	-5.1	52.6*	-9.6	12.8	23.5	17.9
CC1Sc2ccc(C(=O)NCc3ccccn3)cc2NC1=O (stereo not given)	0.9	11.8	-3.0	-2.2	.	.
O=S(=O)(NNc1cccc(Cl)n1)c1ccc(Cl)cc1	-5.6	79.7*	-19.6	14.3	49.8*	6.3
Cc1cccc(NC(=O)CNC(=O)c2cccs2)n1	-11.4	3.0	-0.6	30.9*	.	.	MOR-DOR inv ag-2=-454.2;HTR5A inv confrm=0.2
COc1ccc(-c2cc(-c3ccccc3)c(C#N)c(SCC(=O)O)n2)cc1	7.5	19.6	-3.9	0.9	.	.
NC(=O)/C=C/C(=O)Nc1ccc(Cl)cc1	0.7	13.4	-2.9	-1.7	.	.
C=CCNC(=S)NCCCCC1NC(=S)N(CC=C)C1=O (stereo not given)	0.2	24.7*	-3.4	21.8	7.4	-4.3
O=C(O)c1ccc(NS(=O)(=O)Cc2ccc(Cl)c(Cl)c2)cc1	0.5	11.7	-2.3	-2.1	.	.
CN(Cc1ccco1)C(=O)c1ccc(OC2CCN(Cc3ccccn3)CC2)cc1	0.7	8.5	-1.6	-3.0	.	.
CN(C)c1ccc(N=Nc2nc3ccccc3n2C)cc1	-10.1	14.6	-2.9	38.7	.	.
O=C(N[C@H]1C/C=C\C[C@@H](CC(=O)N(CCO)Cc2ccccc2)C(=O)N[C@H](Cc2c[nH]c3ccccc23)COC1=O)OCC1c2ccccc2-c2ccccc21	3.1	10.8	-1.8	-13.6	.	.
